What all share (experiment): yeast three-hybrid, YBZ-1, SC-Leu-His + 0.5 mM 3-AT, 4 days
Holding throughout (details): tags: N-Gal4 AD-HA kept; label: inside an RPR1-promoter hybrid RNA with tandem MS2 sites; ssRNA

Test [1] has as its target PUM1 PUF domain R5-LHS (Homo sapiens, UniProt Q14671 828-1176, C1007L;R1008H;Q1011S). The method, boiled down:
(§1)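 A centromeric plasmid in strain YBZ-1 co-expressed Pumilio-1 PUF domain libraries, randomized at the three base-contacting residues of each repeat, with matching RNA elements; the strain carries a LexA–MS2 coat fusion and a HIS3 reporter. After four days on SC-Leu (input) or SC-Leu-His + 0.5 mM 3-AT (selection), the repeat regions were PCR-amplified and Illumina-sequenced. The interaction score is the log change in variant frequency from input to selection, using log2 and a pseudocount of 1 where absent.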

Test [2] addresses PUM1 PUF domain R5-GRT (Homo sapiens, UniProt Q14671 828-1176, C1007G;Q1011T). The method, boiled down:
as §1

Test [3] addresses PUM1 PUF domain R5-RGA (Homo sapiens, UniProt Q14671 828-1176, C1007R;R1008G;Q1011A). The method, boiled down: as §1
In test [4] the target is PUM1 PUF domain R8-KHV (Homo sapiens, UniProt Q14671 828-1176, N1122K;Y1123H;Q1126V). The method, boiled down:
as §1

For test [5], the target named is PUM1 PUF domain R5-QKR (Homo sapiens, UniProt Q14671 828-1176, C1007Q;R1008K;Q1011R). The method, boiled down: as §1
For test [6], the target named is PUM1 PUF domain R4-EYG (Homo sapiens, UniProt Q14671 828-1176, N971E;H972Y;Q975G). The method, boiled down:
as §1

In test [7] the target is T1, PUM1 PUF domain R6-RYC (Homo sapiens, UniProt Q14671 828-1176, N1043R;Q1047C).
T1 sequence: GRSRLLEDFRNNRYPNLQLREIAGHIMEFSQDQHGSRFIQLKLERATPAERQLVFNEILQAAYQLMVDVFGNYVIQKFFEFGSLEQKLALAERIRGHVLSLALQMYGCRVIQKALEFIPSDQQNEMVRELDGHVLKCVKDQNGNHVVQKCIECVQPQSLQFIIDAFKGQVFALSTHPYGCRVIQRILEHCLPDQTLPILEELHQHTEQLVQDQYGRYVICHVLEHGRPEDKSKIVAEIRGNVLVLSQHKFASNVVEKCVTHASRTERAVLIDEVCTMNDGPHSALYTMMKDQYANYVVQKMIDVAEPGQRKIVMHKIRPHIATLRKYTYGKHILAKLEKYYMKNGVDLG
The method, boiled down:
as §1

For test [8], the target named is T2, PUM1 PUF domain R6-SWS (Homo sapiens, UniProt Q14671 828-1176, N1043S;Y1044W;Q1047S).
T2 sequence: T1 sequence with R216S, Y217W, C220S
The method, boiled down: as §1

For test [9], the target named is T3, PUM1 PUF domain R6-GWR (Homo sapiens, UniProt Q14671 828-1176, N1043G;Y1044W;Q1047R).
T3 sequence: T1 sequence with R216G, Y217W, C220R
The method, boiled down:
as §1

Test [10] addresses PUM1 PUF domain R3-FCG (Homo sapiens, UniProt Q14671 828-1176, C935F;R936C;Q939G). The method, boiled down:
as §1

Test [11] concerns the target PUM1 PUF domain R3-PFF (Homo sapiens, UniProt Q14671 828-1176, C935P;R936F;Q939F). The method, boiled down:
as §1

The target of test [12] is PUM1 PUF domain R3-YWW (Homo sapiens, UniProt Q14671 828-1176, C935Y;R936W;Q939W). The method, boiled down: as §1
In test [13] the target is PUM1 PUF domain R3-DRE (Homo sapiens, UniProt Q14671 828-1176, C935D;Q939E). The method, boiled down:
as §1

The target of test [14] is PUM1 PUF domain R3-WCR (Homo sapiens, UniProt Q14671 828-1176, C935W;R936C;Q939R). The method, boiled down:
as §1

Test [15] concerns the target PUM1 PUF domain R7-CFP (Homo sapiens, UniProt Q14671 828-1176, S1079C;N1080F;E1083P). The method, boiled down:
as §1

Test [16] concerns the target PUM1 PUF domain R7-RTQ (Homo sapiens, UniProt Q14671 828-1176, S1079R;N1080T;E1083Q). The method, boiled down:
as §1

The target of test [17] is PUM1 PUF domain R7-ISK (Homo sapiens, UniProt Q14671 828-1176, S1079I;N1080S;E1083K). The method, boiled down: as §1
Test [18] deals with PUM1 PUF domain R4-PYD (Homo sapiens, UniProt Q14671 828-1176, N971P;H972Y;Q975D). The method, boiled down:
as §1

The target of test [19] is T4, PUM1 PUF domain R6-VWH (Homo sapiens, UniProt Q14671 828-1176, N1043V;Y1044W;Q1047H).
T4 sequence: T1 sequence with R216V, Y217W, C220H
The method, boiled down: as §1

The target in test [20] is PUM1 PUF domain R1-EKK (Homo sapiens, UniProt Q14671 828-1176, S863E;R864K;Q867K). The method, boiled down:
as §1

Substitutions are numbered along the chain they refer to.

The values below come from article PMC8384837, “Expanding the binding specificity for RNA recognition by a PUF domain”.

“GGCUAGAACUAGUGGAUCCCCCGGCGCCCGGCGGCUCGAGCCCGGGUAAGUGUUAAUAGUCUGCAUGCCGCCGGGCGCCAUGCCUGCAGGUCGACUCUAGAAAACAUG”: the figures for the binding signal in test [1], in test [2] and in test [3] were 5.04 log2 enrichment (interaction score), 3.02 log2 enrichment (interaction score) and 1.01 log2 enrichment (interaction score), respectively.

For the sequence “GGCUAGAACUAGUGGAUCCCCCGGCGCCCGGCGGCUCGAGCCCGGGUAAGGGUAAAUAGUCUGCAUGCCGCCGGGCGCCAUGCCUGCAGGUCGACUCUAGAAAACAUG”, the binding signal in test [4] is 2.26 log2 enrichment (interaction score).

As for “GGCUAGAACUAGUGGAUCCCCCGGCGCCCGGCGGCUCGAGCCCGGGUAAGUGUCAAUAGUCUGCAUGCCGCCGGGCGCCAUGCCUGCAGGUCGACUCUAGAAAACAUG”, the binding signal in test [1] was 2.24 log2 enrichment (interaction score); in test [2], 0.6 log2 enrichment (interaction score); in [3], 2.27 log2 enrichment (interaction score); in test [5], 5.65 log2 enrichment (interaction score).

With “GGCUAGAACUAGUGGAUCCCCCGGCGCCCGGCGGCUCGAGCCCGGGUAAGUGUGAAUAGUCUGCAUGCCGCCGGGCGCCAUGCCUGCAGGUCGACUCUAGAAAACAUG”, the binding signal in [2] is 2.87 log2 enrichment (interaction score).

In the case of “GGCUAGAACUAGUGGAUCCCCCGGCGCCCGGCGGCUCGAGCCCGGGUAAGUGUACAUAGUCUGCAUGCCGCCGGGCGCCAUGCCUGCAGGUCGACUCUAGAAAACAUG”, the binding signal in test [6] was 0.47 log2 enrichment (interaction score).

Turning to “GGCUAGAACUAGUGGAUCCCCCGGCGCCCGGCGGCUCGAGCCCGGGUAAGUGUAAAUAGUCUGCAUGCCGCCGGGCGCCAUGCCUGCAGGUCGACUCUAGAAAACAUG”, the binding signal is 4.42 log2 enrichment (interaction score) in test [7]; 4.04 log2 enrichment (interaction score) in test [8]; 2.94 log2 enrichment (interaction score) in [2]; 6.56 log2 enrichment (interaction score) in [9]; 3.15 log2 enrichment (interaction score) in test [6]; 0.82 log2 enrichment (interaction score) in test [10]. In addition, the binding signal in test [11] was 1.1 log2 enrichment (interaction score).

Regarding “GGCUAGAACUAGUGGAUCCCCCGGCGCCCGGCGGCUCGAGCCCGGGUAAGUGUAAGUAGUCUGCAUGCCGCCGGGCGCCAUGCCUGCAGGUCGACUCUAGAAAACAUG”, the binding signal was 4.57 log2 enrichment (interaction score) in test [12], 5.32 log2 enrichment (interaction score) in test [10], 5.66 log2 enrichment (interaction score) in test [13] and 4.82 log2 enrichment (interaction score) in test [14].

As to “GGCUAGAACUAGUGGAUCCCCCGGCGCCCGGCGGCUCGAGCCCGGGUAAGCGUAAAUAGUCUGCAUGCCGCCGGGCGCCAUGCCUGCAGGUCGACUCUAGAAAACAUG”, the binding signal in [4] is 2.09 log2 enrichment (interaction score).

For “GGCUAGAACUAGUGGAUCCCCCGGCGCCCGGCGGCUCGAGCCCGGGUAAGUAUAAAUAGUCUGCAUGCCGCCGGGCGCCAUGCCUGCAGGUCGACUCUAGAAAACAUG”, the binding signal in [15] was 2.42 log2 enrichment (interaction score).

Take “GGCUAGAACUAGUGGAUCCCCCGGCGCCCGGCGGCUCGAGCCCGGGUAAGUGUAAUUAGUCUGCAUGCCGCCGGGCGCCAUGCCUGCAGGUCGACUCUAGAAAACAUG”: the binding signal in [11] was 3.19 log2 enrichment (interaction score); in test [14] it was 1.63 log2 enrichment (interaction score).

Consider “GGCUAGAACUAGUGGAUCCCCCGGCGCCCGGCGGCUCGAGCCCGGGUAAGUUUAAAUAGUCUGCAUGCCGCCGGGCGCCAUGCCUGCAGGUCGACUCUAGAAAACAUG”, for which the results for the binding signal in test [16] and in [17] were 4.75 log2 enrichment (interaction score) and 2 log2 enrichment (interaction score), respectively.

“GGCUAGAACUAGUGGAUCCCCCGGCGCCCGGCGGCUCGAGCCCGGGUAAGUGCAAAUAGUCUGCAUGCCGCCGGGCGCCAUGCCUGCAGGUCGACUCUAGAAAACAUG”: in [9], the binding signal was 3.5 log2 enrichment (interaction score).

In the case of “GGCUAGAACUAGUGGAUCCCCCGGCGCCCGGCGGCUCGAGCCCGGGUAAGUGUAUAUAGUCUGCAUGCCGCCGGGCGCCAUGCCUGCAGGUCGACUCUAGAAAACAUG”, the binding signal is 5.78 log2 enrichment (interaction score) in test [18] and 1.12 log2 enrichment (interaction score) in test [6].

With “GGCUAGAACUAGUGGAUCCCCCGGCGCCCGGCGGCUCGAGCCCGGGUAAGUGAAAAUAGUCUGCAUGCCGCCGGGCGCCAUGCCUGCAGGUCGACUCUAGAAAACAUG”, the binding signal in test [8] was 3.49 log2 enrichment (interaction score); in [19], 7.07 log2 enrichment (interaction score).

For “GGCUAGAACUAGUGGAUCCCCCGGCGCCCGGCGGCUCGAGCCCGGGUAAGUGUAAAUUGUCUGCAUGCCGCCGGGCGCCAUGCCUGCAGGUCGACUCUAGAAAACAUG”, the binding signal in test [20] was 2.94 log2 enrichment (interaction score).
